Assay results published in PubChem BioAssay.

Assay: MM1S cell viability effects, profiling panel, calcein-AM fluorescence, 48 h, basal (AID 1165);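 note: viability of MM1S multiple myeloma cells under basal unstimulated conditions; test concentration not given here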
Details: higher = more signal

SMILES	z-score
NC(=O)NCC#Cc1ccc2c(c1)[C@]1(C(=O)N2)[C@H](C(=O)N2CCN(c3ncccn3)CC2)[C@H]2C(=O)O[C@H](c3ccccc3)[C@H](c3ccccc3)N2[C@@H]1c1ccc(O)cc1	-0.977
COc1ccc(C#Cc2ccc3c(c2)[C@]2(C(=O)N3)[C@H](c3ccc(O)cc3)N3[C@H](c4ccccc4)[C@H](c4ccccc4)OC(=O)[C@H]3[C@@H]2C(=O)Nc2nc3ccccc3s2)cc1	-1.4
COCCCNC(=O)[C@@]1(Sc2ccc(C)cc2)CC(=O)N(C2Cc3ccccc3C2)[C@@H]1c1ccc(CO)cc1	0.762
CCC1=C2CN(Cc3ccccc3)[C@@H](C(=O)Cc3ccccc3)C2C=CCC1 (stereo not given in full)	0.435
CCOC(=O)C1=C[C@@H](C(C)(C)C)N(S(=O)(=O)c2ccc(C)cc2)[C@H]1c1cccc2ccccc12	-0.205
C=CCC(OC(C)=O)[C@@H]1[C@@H](N(Cc2cc3ccccc3o2)C(=O)Cc2ccc(F)cc2)c2cc(OCCCO)ccc2N1C(=O)Cc1ccc2ccccc2c1 (stereo not given in full)	-0.082
COC(=O)[C@@]1(Cc2ccc(OC)cc2)[C@H]2c3cc(C(=O)N4CCCC4)n(CCc4c[nH]c5ccc(OC)cc45)c3C[C@H]2CN1C(=O)c1ccccc1	-1.52
COC(=O)[C@@]1(Cc2ccc(OC)cc2)[C@H]2c3cc(C(=O)N(C)C)n(Cc4ccc(C)o4)c3C[C@H]2CN1C(=O)c1ccccc1	-1.92
CC(C)c1ccc(NN2C(C(O)c3ccc(F)cc3)C=CC3C(=O)N(c4ccccc4)C(=O)C32)cc1 (stereo not given)	-1.12
COc1cc2c(cc1O)C(C1CC1)N(C)CC2 (stereo not given)	0.533
